The structures appear in SMILES notation. Where “and” joins values, the source holds several entries; their conditions need not be identical. Equal entries are not always repeated. The panel holds about 83,000 compounds, 20% with a hit somewhere; the sample as a whole holds those more often.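 Values shown are percent growth following 48 h exposure of cells in 96-well plates to a single concentration of compound; below 10 was considered active.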 A number with no mark means an inactive call. Calls of active or inactive are those of the source. Where a SMILES comes first, the peptide text is derived from it.

The assay deals with SK-OV-3 ovarian. Put plainly: NCI-60 one-dose screen, 48 h (100 = growth as untreated, 0 = no growth, -100 = all killed). Particulars: 10 µM unless noted. The method, then: Growth inhibition of the SK-OV-3 human tumor cell line is measured as a screen for anti-cancer activity. Cells are grown in 96 well plates and exposed to the test compound for 48 hours. Compounds are tested at a single concentration, which is 10^-5 M for most compounds. The reported endpoint is percent growth (GI% or GIPRCNT), where numbers from 0 - 100% represent growth inhibition, and numbers from -100% - 0 represent cell death. For example, a value of 40 represents 60% growth inhibition. A value of 0 means no net growth occurred over the course of the experiment. A value of -40 indicates 40% of cells at the beginning of the experiment died by the end of the experiment. A value of -100 means all cells are dead at the end of the experiment.
NCI-60 Human Tumor Cell Lines Screen was performed using the standard one-dose NCI protocol, which is described in more detail at https://dtp.cancer.gov/discovery_development/nci-60/default.htm.
Compounds with GIPRCNT values below 10 were considered active. Activity score was based on GIPRCNT using the following formula: […]
Score is 0 for GIPRCNT values of 100 or above, 50 for GIPRCNT values of 0, and 100 for GIPRCNT values of -100.
Turning to `N#CC(C#N)N=Nc1cc(Cl)ccc1Cl`, the growth was 99.2%. In the case of `Brc1ccc(SSc2ccc(Br)cc2)cc1` it was 110%; in that of `CC(=O)OC(C)C(=O)NCC(C)O` (stereo not given), 95.3%; in that of `CC(C)C(C)(C)c1ccc(O)cc1`, 107%. With `Oc1ccc(Cc2ccccc2Cl)c(O)c1` the figure was 104%. With `CN(C)c1ccc(/C=C\C(=O)c2ccccc2)cc1` the figure was 92.3% and 104%. Regarding `O=C(O)/C=C\C(=O)Nc1cccc2ccccc12`, the growth is 92% and 103%. In the case of `O=c1n(CC2CO2)c(=O)n(CC2CO2)c(=O)n1CC1CO1` (stereo not given) it was 68.6%; in that of `O=c1[nH]cnc2c1ncn2C1OC(CO)C(O)C1O` (stereo not given), 95.7% and 104% and 105%; in that of `c1ccc(CNCCNCc2ccccc2)cc1`, 107%. With `CC1(C)COC(=S)N1` the figure was 109%. With `O=C(O)CCCl` the figure was 118%; with `NC(=O)NCCCC(N)C(=O)O` (stereo not given), 100%. As to `CCCCOc1ccc(Nc2cc(Cl)ccc2C(=O)O)cn1`, the growth was 108%. `CCCCCCCCCCCCCCCc1ccc(N)c(OC2OC(CO)C(O)C(O)C2O)c1` (stereo not given): the growth is 149%.

As to `OCC1OC(O)C(O)C(O)C1O` (stereo not given), the growth was 109%. Turning to `Cc1cc(-c2ccc(N=Nc3ccc4c(S(=O)(=O)O)cc(S(=O)(=O)O)c(N)c4c3O)c(C)c2)ccc1N=Nc1ccc2c(S(=O)(=O)O)cc(S(=O)(=O)O)c(N)c2c1O`, the growth is 102%.

In the case of `CC[C@H](CC[C@@H](C)[C@H]1CC[C@H]2[C@@H]3CC=C4C[C@@H](O)CC[C@]4(C)[C@H]3CC[C@]12C)C(C)C`, the growth is 94.8% and 104%. With `COc1cc(C(O)C2C(=O)OCC2C2(c3ccc4c(c3)OCO4)SCCCS2)cc(OC)c1OC` (stereo not given) the figure was 105%; with `COc1ccc(Nc2ccc3ccccc3c2)cc1`, 72.6%; with `O=C1CSC2=NCCN12`, 105% and 124%. With `OCCN1CCCCCCC1` the figure was 103%; with `CC(=O)OCC1OC(OC(C)=O)C(OC(C)=O)C(OC(C)=O)C1OC(C)=O` (stereo not given), 102% and 106%; with `Cc1cc2ccccc2cn1`, 108% and 103%.

On to `O=C1c2c(O)ccc(O)c2C(=O)c2c(NCCNCCO)ccc(NCCNCCO)c21`, for which the growth is -23.4% (active) and -35.4% (active). With `Nc1ccc2c(O)cc(S(=O)(=O)O)cc2c1` the figure was 96.1% and 96.6%. For the compound `O=C(Cc1ccccc1)c1ccc(O)c(Cl)c1`, the growth was 101%. With `CC1CCC2(C(=O)O)CCC3(C)C(=CCC4C5(C)CCC(O)C(C)(C)C5CCC43C)C2C1C` (stereo not given) the figure was 91.6% and 104%. In the case of `C/C(=C\c1ccccc1)c1ccccn1` it was 106%. In the case of `Cl` it was 115%; in that of `O=C(/C=C/c1ccccc1)c1ccccc1`, 91.7%.

With `Cc1ccc(S(=O)(=O)c2ccccc2)cc1`, the growth is 29.5%. In the case of `O=C1OC(C(O)C(O)CO)C(O)=C1O` (stereo not given) it was 114% and 92.9%; in that of `NC(Cc1ccccc1)C(=O)NC(Cc1ccccc1)C(=O)O` (stereo not drawn) (H-Phe-Phe-OH; configuration not given here), 97.6% and 110%; in that of `Fc1ccc([I+]c2ccc(F)cc2)cc1`, 68.4%. On to `Cn1cnc([N+](=O)[O-])c1Sc1ncn[nH]1`, for which the growth was 115%. With `NN1CCOC(c2ccccc2)C1` (stereo not given) the figure was 106%; with `CC(C)NCC(O)c1ccc(O)c(O)c1` (stereo not given), 95.5% and 94.9% and 102%. On to `O=C1OC(c2ccccc2)=N/C1=C\c1ccccc1`, for which the growth was 97.2%.

As to `CC(C)(O)C(=O)O`, the growth is 97.9%.

The record behind these values is PubChem BioAssay (NCI).
